Data as given in PubChem BioAssay AID743172 (National Center for Advancing Translational Sciences (NCATS), 2013).
Results filed as inconclusive are left out. Calls of active or inactive are those of the source. Calls come from the whole dose curve; as a rule, active = well fitted activation curve with a large enough effect; inconclusive = small, poorly fitted or top-dose-only effect; inactive = no such curve, though single readings can be large or run the other way.

Assay: Extended Characterization of HPGD Inhibitors: PGE2 Assay in LNCaP Cells
Conditions: PGE2 HTRF level, 16 h
Text: The central role of HPGD is to inactivate prostaglandins such as prostaglandin E2 (PGE2) or prostaglandin D2 (PGD2). These prostaglandins are involved in a number of processes, including inflammation, differentiation, and cellular signaling, which makes HPGD an important target for pharmacological intervention. A number of prostaglandins of particular biological interest have been identified as substrates of HPGD. […] Over-production of PGE2 has been reported to promote tumor-associated neovascularization, cell proliferation, and tumor growth. […] In this orthogonal assay, we set out to measure if compounds were able to increase PGE2 production NIH Chemical Genomics Center [NCGC] NIH Molecular Libraries Probe Centers Network [MLPCN] MLPCN Grant: MH084681 Assay Submitter (PI): Structural Genomics Consortium
A549 cells, LNCaP cells or media were dispensed in 384-well plates (ProxiPlate-384 Plus, PerkinElmer, Shelton, CT) at 5,000 cells/9.9 uL/well using a CappAero384 multichannel pipette (Odense, Denmark). Separately on the plate, 10 uL of PGE2 calibration standards at a starting assay concentration of 5,000 pg/mL (1:2 dilution, 12-points, n = 1, prepared in media, Cisbio, Bedford, MA) were dispensed. Compounds (100 nL, final concentration range from 41.9 nM to 100 uM) were transferred using an ATS Acoustic Liquid Dispenser (EDC Biosystems, Fremont, CA). After being mixed using an automated liquid handler (CyBio, Jena, Germany), samples were incubated (37 deg C, 5% CO2, under a humidified atmosphere) for 16 hours. PGE2 labeled conjugates were added to each well, first 5 uL of PGE2-d2, followed by 5 uL of anti-PGE2-cryptate, centrifuged (1,500 rpm, 15 sec) and incubated (RT, protected from light) for 5 hours. Time-resolved fluorescence intensity (320 nm excitation, 615 and 665 nm emission) was measured using an Envision plate reader (PerkinElmer). Data was expressed as the ratio of 665 nm/615 nm emissions. Concentration (pg/mL) of samples were calculated from a 4-parameter logistic calibration curves of the PGE2 standards.
In the case of `Cc1cc(-c2nnc3n2CCCCC3)c(C)n1-c1cccnc1`, the Potency is reported as 4.43 µM (active). With `Cc1cc(-c2nnc3n2CCCCC3)c(C)n1-c1ccc(C(C)(C)C)cc1` the Potency was 2.22 µM (active). For `COc1ccc(-n2c(C)cc(-c3nnc4n3CCCCC4)c2C)cc1`, the Potency was 2.8 µM (active). With `Cc1cc(-c2nnc3n2CCCCC3)c(C)n1-c1ccc(Cl)cc1` the Potency was 2.22 µM (active).
